Reference: PubChem BioAssay
Measured potencies and affinities stand elsewhere. Inconclusive results are not listed. Active and inactive are the calls of the source. Unless noted, no rule for the calls is given here.

Experiments:
[1] = CMV-driven luciferase expression suppression in HEK293 – cell-based, luminescence, dry powder, counter-screen for Pax8 inhibitor project, dose response (AID 743020;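 active = signal-lowering compounds whose fitted half-maximal concentration is at or below twice the top tested dose in every run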;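 also: HEK293 cells stably expressing the CMV luciferase reporter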)
[2] = general cell-killing toxicity readout – plate reader, dry powder samples, cytotoxicity control for PAX8 inhibitor project, dose response (AID 743021)
[3] = IGROV1 cell killing – plate reader, dry powder samples, PAX8 inhibitor project, dose response (AID 743043);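 also: more negative means fewer viable cells or more cytotoxicity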
[4] = OVCAR-3 cell viability loss – plate reader, dry powder samples, PAX8 inhibitor project, dose response (AID 743044); details: max activity: at 35 µM, stronger effect = lower value unless noted
[5] = toxicity toward immortalized ovarian surface epithelium – cell-based, plate reader, dry powder samples, cytotoxicity control for PAX8 inhibitor project, dose response (AID 743045);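 also: 0% = neutral control median and -100% = positive control median; more negative values mean more cell killing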
[6] = A2780 cell killing – plate reader, dry powder samples, cytotoxicity control, dose response (AID 743046);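 also: 0% = neutral control wells and -100% = cytotoxic reference compound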
[7] = OVCAR8 cell viability loss – plate reader, dry powder samples, PAX8 project, dose response (AID 743197)
[8] = toxicity toward HepG2 liver cells – cell-based, plate reader, cherry-pick, antagonist series, cytotoxicity control, dose response (AID 743416);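 also: 0% = neutral control wells and -100% = positive control wells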

Measured: max activity

CN1c2ccc(-c3cccc(F)c3)cc2[C@@H]2[C@@H](CCN2C(=O)Cc2ccccc2)[C@@H]1CO
inactive: [1] | [2] | [3] | [4] 21.5% | [5] | [6]

C[C@@H]1CCCCO[C@@H](CN(C)Cc2ccc(C(F)(F)F)cc2)[C@@H](C)CN([C@@H](C)CO)C(=O)c2cc(NS(=O)(=O)c3ccccc3)ccc2O1
inactive: [1] | [2] | [3] | [4] 24.1% [at 0.26 µM, stronger effect = lower value] | [5] | [6]

C[C@@H]1CN([C@H](C)CO)S(=O)(=O)c2ccc(C#CC3CCCC3)cc2O[C@@H]1CN(C)C(=O)Cc1ccncc1
inactive: [1] | [2] | [3] | [4] 16.7% [at 0.5 µM, stronger effect = lower value] | [5] | [6] | [7]

O=C(Nc1cccc(Cl)c1)Nc1nnc(-c2ccncc2)s1
inactive: [1] | [2]

Cc1ccc(NC(=O)CN(C)C(=O)Cn2ncc(Cl)c(Cl)c2=O)cc1
inactive: [1] | [2]

C[C@@H]1CCCCO[C@H](CN(C)Cc2ccc(C(F)(F)F)cc2)[C@H](C)CN([C@@H](C)CO)C(=O)c2cc(NS(=O)(=O)c3cccs3)ccc2O1
inactive: [1] | [2] | [3] | [4] -8.64% [at 0.5 µM, stronger effect = lower value] | [5] | [6] | [7]

CC(=O)[C@@]1(O)Cc2c(O)c3c(c(O)c2[C@H](O[C@H]2C[C@H](N)[C@H](O)[C@H](C)O2)C1)C(=O)c1ccccc1C3=O
inactive: [1] | [2]

O=C(C[C@H]1CC[C@H]2[C@@H](COC[C@@H](O)CN2Cc2ccc(Oc3ccccc3)cc2)O1)N1CCCCC1
inactive: [1] | [2] | [3] | [4] 35% | [5] | [6] | [7]

Nc1nnnn1/N=C/C(Br)=C/c1ccccc1
inactive: [1] | [2]

C[C@@H]1CCCCO[C@H](CN(C)Cc2ccc(C(F)(F)F)cc2)[C@H](C)CN([C@H](C)CO)C(=O)c2cc(NS(=O)(=O)c3cccs3)ccc2O1
inactive: [1] | [2] | [3] | [4] 29.1% [at 0.26 µM, stronger effect = lower value] | [5] | [6] | [7]

CCCNC(=O)Nc1ccc2c(c1)OC[C@H](C)N(Cc1ccc(-c3ccccn3)cc1)C[C@@H](C)[C@@H](OC)CN(C)C2=O
inactive: [1] | [2] | [3] | [4] 60.3% | [5] | [6]

CCOC(=O)Nc1ccc2c(c1)N(C(=O)CCN(CC)CC)c1ccccc1S2=O (stereo not drawn)
inactive: [1] | [2]

C[C@H](CO)N1C[C@H](C)[C@@H](CN(C)S(=O)(=O)c2ccc(Cl)cc2)OCCCC[C@H](C)Oc2ccc(NS(=O)(=O)c3ccc(Cl)cc3)cc2C1=O
inactive: [1] | [2] | [3] | [4] -14.4% [at 8 µM, stronger effect = lower value] | [5] | [6] | [7]

C[C@@H]1CN([C@@H](C)CO)C(=O)Cc2cc(NC(=O)CCC(F)(F)F)ccc2O[C@H]1CN(C)Cc1ccc(-c2ccccc2)cc1
inactive: [1] | [2] | [3] | [4] -2.75% [at 16 µM, stronger effect = lower value] | [5] | [6] | [7]

O=C(Nc1ccc(Cl)c(Cl)c1)N[C@@H]1CC[C@H](CCn2cc(C3CCCCC3)nn2)O[C@H]1CO
inactive: [1] | [2] | [3] | [4] -6.27% [at 16 µM, stronger effect = lower value] | [5] | [6] | [7]

COc1ccc(F)cc1-c1cc(NC=O)c2ncc(-c3cc(OC)c(OC)c(OC)c3)n2c1
inactive: [1] | [2]

CCCC1=Nc2cc(C(=O)NCCCOCC)ccc2Sc2ccccc21
inactive: [2]

Cc1ccsc1/C=N/Nc1cccc(C(=O)O)c1
inactive: [1] | [2] | [8]

C[C@@H]1CCCCO[C@H](CN(C)C(=O)C2CCCCC2)[C@@H](C)CN([C@@H](C)CO)C(=O)c2cc(NC(=O)Nc3ccc(F)cc3)ccc2O1
inactive: [1] | [2] | [5]

COc1cc(C2C3=C(COC3=O)Oc3cc4c(cc32)OCO4)cc(OC)c1O (stereo not drawn)
inactive: [2]

CCN(CC(=O)Nc1c(F)cccc1F)C(=O)c1cc(S(=O)(=O)N(C)C)ccc1N1CCCC1
inactive: [1] | [2] | [4] | [5] | [6]

COc1cc(-c2cnc3c(NC=O)cc(-c4ccccc4)cn23)cc(OC)c1OC
inactive: [2]

CC(C)CCCCCCCCCCCCC(=O)NCC(=O)NC1C(C)OC(Nc2ncnc3nc[nH]c23)C(O)C1O (stereo not drawn)
inactive: [2]

Cc1noc(C)c1S(=O)(=O)N(C)C[C@H]1OCCCC[C@@H](C)Oc2ccc(NS(=O)(=O)c3ccc(Cl)cc3)cc2C(=O)N([C@@H](C)CO)C[C@@H]1C
inactive: [1] | [2] | [3] | [5]

CCCn1c(C)cc(C(=O)CN2C(=O)c3ccccc3S2(=O)=O)c1C
not listed: [5] | [7]
inactive: all other assays above

Cc1cc(C(C)(C)C)cc(C)c1Cn1c2[n+](c3ccc(C(F)(F)F)cc31)CCCCC2
inactive: [2]

C[C@H](CO)N1C[C@H](C)[C@H](CN(C)S(=O)(=O)c2ccc(Cl)cc2)OCCCC[C@H](C)Oc2ccc(NS(=O)(=O)c3ccc(F)cc3)cc2C1=O
inactive: [1] | [2] | [3] | [4] 20.8% | [5] | [7]

Cc1nc2sc(C(c3ccco3)N3CCN(C(c4ccccc4)c4ccccc4)CC3)c(O)n2n1 (stereo not drawn)
inactive: [1] | [2] | [5] | [6]

C[C@@H]1CN([C@@H](C)CO)C(=O)Cc2cc(NS(=O)(=O)c3ccc(Cl)cc3)ccc2O[C@H]1CN(C)Cc1ccc(Oc2ccccc2)cc1
inactive: [1] | [2] | [5] | [6]

C[C@H](O)[C@@H]1CN2CCc3c([nH]c4ccc(-c5ccc6c(c5)OCO6)cc34)[C@@H]2C[C@@H]1N(C)C(=O)NC1CCCCC1
inactive: [2]

C[C@@H]1CN([C@H](C)CO)C(=O)c2cc(NS(=O)(=O)c3ccc(Cl)cc3)ccc2O[C@@H](C)CCCCO[C@@H]1CN(C)Cc1ccccc1
inactive: [1] | [3] | [4] 22% [at 1 µM, stronger effect = lower value] | [5] | [6] | [7]

Cc1ccc(S(=O)(=O)CC(CN2CCCCC2)N2CCCCC2)cc1 (stereo not drawn)
inactive: [1] | [2] | [4] | [5] | [6]

Cc1ccc2c(c1)c1c3n2CCN(CC(N)=O)C3CCC1 (stereo not drawn)
inactive: [2]

COc1ccc(CCNc2nnc(Sc3nnnn3-c3ccccc3)s2)cc1OC
inactive: [2]

N#C[C@@H]1[C@H](c2ccc(C#CC3CCCCC3)cc2)[C@H](CO)N1S(=O)(=O)c1ccccc1
inactive: [1] | [2] | [5] | [6] | [7]

CSC(=Nc1ccccc1)N=C(SCc1ccccc1)N(C)C
inactive: [2]

Cc1ccc(S(=O)(=O)N(C)C[C@H]2Oc3cc(C#Cc4ccncc4)ccc3S(=O)(=O)N([C@@H](C)CO)C[C@@H]2C)cc1
inactive: [1] | [2] | [3] | [5] | [6]

COc1ccc(-c2ccc(C3[C@@H]4CN(C(=O)Nc5cccc(F)c5)C[C@H]3N4)cc2)cc1 (stereo partly drawn)
inactive: [1] | [5] | [6]

C[C@H](CO)N1C[C@H](C)[C@H](CN(C)S(=O)(=O)c2ccc(Cl)cc2)OCCCC[C@H](C)Oc2ccc(NC(=O)Nc3ccc(C(F)(F)F)cc3)cc2C1=O
inactive: [1] | [3] | [5] | [7]

C[C@H]1CN([C@@H](C)CO)C(=O)Cc2cc(NC(=O)NC3CCCCC3)ccc2O[C@H]1CN(C)S(=O)(=O)c1ccc(Cl)cc1
not listed: [4] | [8]
inactive: all other assays above

C[C@@H]1CCCCO[C@@H](CN(C)S(=O)(=O)c2ccc(Cl)cc2)[C@H](C)CN([C@H](C)CO)C(=O)c2cc(NS(=O)(=O)c3ccc(F)cc3)ccc2O1
inactive: [1] | [2] | [4] 22.4% [at 2.1 µM, stronger effect = lower value] | [5] | [6] | [7]

COc1ccc(S(=O)(=O)Nc2ccc3c(c2)C(=O)N([C@@H](C)CO)C[C@H](C)[C@@H](CN(C)Cc2ccc(C(F)(F)F)cc2)OCCCC[C@H](C)O3)cc1
inactive: [1] | [2] | [5] | [6]

C[C@@H]1CN([C@@H](C)CO)C(=O)c2cc(NC(=O)c3ccccc3)ccc2O[C@@H](C)CCCCO[C@@H]1CN(C)Cc1ccc(C(F)(F)F)cc1
inactive: [1] | [2] | [3] | [5] | [6]

CC(=O)NC(c1ccc(Cl)cc1)c1ccc2cccnc2c1O (stereo not drawn)
inactive: [2]

C[C@@H]1CCCCO[C@@H](CN(C)C(=O)Nc2cccc3ccccc23)[C@H](C)CN([C@H](C)CO)C(=O)c2cc(NS(=O)(=O)c3ccc(F)cc3)ccc2O1
inactive: [1] | [2] | [4] 12.2% [at 0.26 µM, stronger effect = lower value] | [5] | [6]
